According to PubChem BioAssay AID485313 (National Center for Advancing Translational Sciences (NCATS), 2010):
The campaign covered roughly 320,000 compounds. About 7,600 (2.4%) were called active. About 3% were inconclusive and are not listed. Calls come from the whole dose curve; as a rule, active = well fitted activation curve with a large enough effect; inconclusive = small, poorly fitted or top-dose-only effect; inactive = no such curve, though single readings can be large or run the other way. For the sample, actives were picked, then their nearest neighbours and some compounds at random.

assay: qHTS Assay for NPC1 Promoter Activators; conditions: Huh7 NPC1 promoter luciferase reporter, 24 h; series mostly up to 9.22 µM; note: nearly all actives have a fitted effect of over 60% in size;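 for activation: reporter is driven by a mutant NPC1 promoter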
Method in brief: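 Stable NPC1-promoter luciferase Huh7 line; cpd (DMSO) 24 h, 37 °C, 5% CO2; Amplite luciferase reagent 10 min RT; luminescence readout. qHTS format.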
Potency is the fitted concentration of half-maximal effect.

Potency, inactive:
CC(=O)Oc1cccc(C(=O)Nc2ccccc2NC(=O)c2cccc(OC(C)=O)c2)c1
CC1(C)O[C@@H]2[C@H](O1)[C@@H](COS(=O)(=O)O)O[C@H]2n1ccc(=O)[nH]c1=O
COc1ccc(-c2noc(CN(C)S(=O)(=O)c3ccc(C)cc3)n2)cc1
CCN(CC(=O)Nc1ccccc1OC)C(=O)CC1CC2CCC1C2 (centres undefined)
CN(C)c1ccnc2sc3c(=O)n(Cc4ccccc4)cnc3c12
NC(=O)Cc1ccc2c(c1)[nH]c1ccccc12
Cc1ccc(S(=O)(=O)N2CCN(c3ncnc4ccccc34)CC2)cc1
COc1ccc(-c2cc(C(F)(F)F)nc(NCc3cccnc3)n2)cc1
O=C(/C=C/c1ccco1)NC(=S)Nc1ccccc1Br
CCCC(=O)N=c1sc2cccc(F)c2n1C
Cc1nc(C)c(C(=O)Nc2ccc(C)c(F)c2)o1
O=C(CSc1ncnc2c1nnn2Cc1ccc(F)cc1)NC1CCCC1
Cc1cccc(C)c1-n1c(C)cc(/C=C2\C(=O)NN(c3ccccc3)C2=O)c1C
Cc1cc2nc(C)n(CCCNC(=O)Nc3ccccc3)c2cc1C
CCN(CC)S(=O)(=O)c1ccc(CNC(=O)CN2C(=O)NC3(CCc4ccccc43)C2=O)cc1 (centres undefined)
C/C(=N\Nc1ccc(S(N)(=O)=O)cc1[N+](=O)[O-])c1cccs1
Cc1ccccc1NC(=S)NNC(=O)c1cccc(Br)c1
COc1ccc(N2C(=O)CCC(C(=O)Nc3ccccn3)C2c2ccc(OC)c(OC)c2)cc1 (centres undefined)
Cc1cc(/C=C2/NC(=O)NC2=O)c(C)n1-c1cccnc1
CC(=O)NC(c1cccs1)c1cc(Br)c2cccnc2c1O (centres undefined)
CN(CC(=O)Nc1ccc(Cl)cc1)CC(=O)Nc1cccc2ccccc12
CCc1ccc(CN(C)C(C)C(=O)Nc2ccc(S(=O)(=O)N3CCCC3)cc2)cc1 (centres undefined)
O=C(Nc1cc(C(F)(F)F)ccc1Cl)c1cc(C2CC2)on1
O=C(CSc1nnc(-c2ccco2)n1-c1ccccc1)NCCc1ccccc1
Cc1cccc(NC(=O)NC(=S)NC(=O)c2ccccc2)c1
COc1ccc(C(C)(C)C)cc1NC(=O)CCN1C(=O)C2CCCCC2C1=O (centres undefined)
CCOC(=O)C1CCCN(C(=O)c2ccc(C)c(S(=O)(=O)N3CCCCC3)c2)C1 (centres undefined)
COc1cc(OC)cc(-c2nnc(N(C)C(=O)c3ccncc3)s2)c1
O=C(Nc1ccncc1)c1c(F)cccc1F
CC1CCCCC12NC(=O)N(CC(=O)Nc1ccc(S(=O)(=O)Nc3ncccn3)cc1)C2=O (centres undefined)
CCCc1c(C(=O)O)cnn1-c1ccc(Cl)cc1
COc1ccc(CNC(=O)COC(=O)c2c(C)nn(-c3ccccc3)c2C)cc1OC
CCC(=O)Nc1ccc2c(c1)nc(CCN1CCN(c3ccccn3)CC1)n2C
CCOc1ccc(C(=O)CCC(=O)NC2=NCCS2)cc1
CC(=O)NCc1ccc(-c2csc(NC(=O)CCCc3nc4ccccc4c(=O)[nH]3)n2)cc1
CCCCN(C(=O)c1ccc2ccccc2c1)c1c(N)n(CCCC)c(=O)[nH]c1=O
CCOC(=O)CSc1nnc(-c2cccc(Br)c2)o1
O=C(Nc1ccc(NC(=O)c2ccco2)c(Cl)c1)c1cccc([N+](=O)[O-])c1
Cc1ccc(NC(=O)CCCNC(=O)c2ccc(Cl)cc2)cc1S(=O)(=O)N1CCCCC1
C=C(C)CNc1cc(S(=O)(=O)N2CCOCC2)ccc1Oc1ccccc1
O=C(OCC(=O)N1CCc2ccccc21)C1CCCN1S(=O)(=O)c1ccc(Cl)cc1 (centres undefined)
COc1ccc2cc(C(=O)O)n(CC(=O)c3ccccc3)c2c1
Cc1ccc(CNC(=O)c2cc(-c3ccccc3C)n(CC3CC(c4cccc([N+](=O)[O-])c4)=NO3)n2)cc1 (centres undefined)
O=S(=O)(Nc1ccc(Cl)cn1)c1cnc(Cl)c(Br)c1
COC(=O)c1cccc(NC(=O)c2cccc(N3C(=O)CCC3=O)c2)c1
CC1CC(C)CN(C(=O)COC(=O)c2ccc3ncsc3c2)C1 (centres undefined)
O=C(/C=C/NCc1ccc(F)cc1)c1ccccc1
Cc1ccc(S(=O)(=O)N2CC(O)C[C@H]2C(=O)OCC(=O)Nc2ccc(N3CCOCC3)cc2)cc1C (some centres undefined)
O=C(N/N=C/c1cccc(Br)c1)c1ccc(N2CCCC2=O)cc1
Cc1ccc(CNC(=O)c2cccc3c2C(=O)c2ccc(N4CCC(C)CC4)cc2S3(=O)=O)cc1
CCOc1ccc(NC(=O)COC(=O)C2CCC(=O)N2)c([N+](=O)[O-])c1 (centres undefined)
COc1ccc(C(=O)Nc2ccccc2C(=O)N/N=C/c2ccc(O)c(OC)c2)cc1
COc1ccc(C2=NOC(COC(=O)c3ccc4ccccc4n3)C2)cc1 (centres undefined)
CCn1c(NC(=O)c2nn(C)cc2Br)nc2ccccc21
CC(=O)NC(NC(=S)Nc1c(C)n(C)n(-c2ccccc2)c1=O)C(Cl)(Cl)Cl (centres undefined)
NS(=O)(=O)c1ccc(N2C(=O)C3C4CC(C(Br)C4Br)C3C2=O)cc1 (centres undefined)
Cc1ccc(S(=O)(=O)N2CCCCC2)cc1NC(=O)[C@@H]1CCCN1C(=O)c1cccs1
CCOc1ccccc1NC(=O)Cc1cccs1
COc1ccc(CCNC(=O)COc2ccc3c(c2)OCO3)cc1

Potency, active:
Cc1ccccc1Nc1nc(-c2cccnc2)cs1 1.78 µM
COc1ccc(NC(=O)Nc2ccc3nsnc3c2)cc1 1.78 µM
CSc1ncccc1C(=O)Nc1nc2ccc(F)cc2s1 0.126 µM
c1cnc(N2CCN(c3ccc4ccccc4n3)CC2)nc1 1.41 µM
O=C(Nc1cc(C(F)(F)F)ccc1Cl)c1cc2nc3c(c(C(F)(F)F)n2n1)CCCC3 3.16 µM
Cc1ccc(-n2cc3ccc([N+](=O)[O-])cc3n2)cc1 0.794 µM
CCc1ccc(NC(=O)N2CCc3ccccc3C2)cc1 2.24 µM
CC(=O)Nc1ccc(/C=N/NC(=O)c2cccs2)cc1 2.51 µM
CC(C)c1ccc(Nc2nnc(SCC(=O)c3nnc(-c4ccccc4)o3)s2)cc1 3.98 µM
Brc1ccc2nc(N3CCCC3)sc2c1 2 µM
CCOc1ccc(/C(O)=C2\C(=O)C(=O)N(c3ccc(OC)cc3)C2c2ccccc2[N+](=O)[O-])cc1 (centres undefined) 0.398 µM
NC(=O)c1c(NC(=O)c2ccccc2)sc2c1CCCC2 3.98 µM
O=[N+]([O-])c1cccc(/C=N/Nc2ncc(Br)cn2)c1 2.82 µM
N#Cc1ccccc1NC(=O)c1cccc(COc2ccc(Cl)cc2Cl)c1 0.316 µM
COc1ccc(-c2csc(Cc3nc(O)cs3)n2)cc1 3.55 µM
